Unmarked numbers belong to inactive results. The rule behind the calls is not given here.
What follows are compounds tested against Pantothenate synthetase (Mycobacterium tuberculosis (strain ATCC 25618 / H37Rv)) (UniProt P9WIL5) (assay: Recombinant Mtb pantothenate synthetase (PanC) inhibitors, coupled enzyme, confirmatory (AID 375;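 note: 0% = full reaction with vehicle and 100% = no enzyme background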)). Settings: coupled enzyme assay; at 10 µM, hits give high values.
Sequence of Pantothenate synthetase (Mycobacterium tuberculosis (strain ATCC 25618 / H37Rv)) (P9WIL5 whole entry, looked up): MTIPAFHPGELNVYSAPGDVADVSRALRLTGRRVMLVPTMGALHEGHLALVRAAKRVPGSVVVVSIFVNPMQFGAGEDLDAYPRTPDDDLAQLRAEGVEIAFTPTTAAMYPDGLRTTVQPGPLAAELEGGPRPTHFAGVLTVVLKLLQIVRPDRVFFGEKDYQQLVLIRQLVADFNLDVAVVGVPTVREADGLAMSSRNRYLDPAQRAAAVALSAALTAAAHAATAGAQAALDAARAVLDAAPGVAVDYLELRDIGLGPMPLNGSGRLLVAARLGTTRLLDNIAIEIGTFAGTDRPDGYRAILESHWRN

Row | SMILES | inhibition [%]
1 | COc1ccc(-c2noc(CN3C(=O)c4ccccc4C3=O)n2)cc1 | 0
2 | COc1cccc(OCC(O)CN2CCN(CCO)CC2)c1 (stereo not given) | 0
3 | O=c1cc(-c2ccc(Cl)cc2)[nH][nH]1 | 1
4 | CC1(C)NC(=O)N(CNc2cc(Cl)ccc2Cl)C1=O | 0
5 | Cc1nc(CNS(=O)(=O)c2cc(C)c(C)cc2C)cs1 | 1
6 | COc1ccc(C(=O)N(Cc2ccco2)C(C(=O)NC2CCCC2)c2ccc(O)cc2)cc1OC (stereo not given) | 0
7 | Oc1ccc2[nH]cnc2c1CN1CCCCC1 | 0
8 | CCOCCCn1c(=NC(C)=O)c(C(=O)OCC)cc2c(=O)n3ccccc3nc21 | 0
9 | Cc1c(C(=O)O)sc2nc3n(c(=O)c12)CCC(C)CC3 (stereo not given) | 2
10 | CC1=NC(Nc2nc(C)c3ccccc3n2)=NC(C)(C)C1 | 0
11 | COc1ccc(OC)c(S(=O)(=O)N2CCN(c3c(C)cccc3C)CC2)c1 | 1
12 | O=C(c1cnc2n(c1=O)CCS2)N1CCc2ccccc21 | 2
13 | CC(C)=CCC(C)(C)C1OCCN1C(=O)c1ccccc1 (stereo not given) | 2
14 | CC(C)=CCSc1nnc(CCNC(=O)OC(C)(C)C)o1 | 3
15 | Cc1ccc(OC(=O)CCc2c(C)nc3ncnn3c2C)cc1 | 0
16 | C=CCn1c(SCC(=O)NCC2CCCO2)nnc1C1CCCCC1 (stereo not given) | 8
17 | CCCCC(c1nnnn1C1CCCC1)N1CCN(C2CCCCC2)CC1 (stereo not given) | 1
18 | CC(NC(=O)COc1ccc(Br)cc1)C(=O)O (stereo not given) | 0
19 | CC(n1cnnn1)C12CC3CC(CC(C3)C1)C2 (stereo not given) | 8
20 | COc1ccccc1N(CC(=O)Nc1cccnc1)S(C)(=O)=O | 5

Row | SMILES | inhibition [%]
21 | CCN(CC)C(=O)CN(c1cc(Cl)ccc1OC)S(C)(=O)=O | 0
22 | COc1ccc(S(=O)(=O)N2Cc3ccccc3CC2C(=O)Nc2ccc(O)cc2)cc1OC (stereo not given) | 10
23 | CCOC(=O)Cc1csc(NC(=O)CSc2nnc(-c3ccncc3)n2Cc2ccco2)n1 | 0
24 | CCn1c(=N)n(CC(=O)C23CC4CC(CC(C4)C2)C3)c2ccccc21 | 0
25 | Cc1ccn2cc(CCNC(=O)CC(C)(C)C)nc2c1 | 0
26 | COC(=O)[C@@H](N)Cc1ccc(O)cc1 | 0
27 | COc1ccc(-n2c(Cc3cccn3C)nnc2SCC(N)=O)cc1 | 0
28 | COC(=O)c1cccc(NC(=O)C2COc3ccccc3O2)c1C (stereo not given) | 0
29 | O=S(=O)(c1cccc(S(=O)(=O)N2CCC(N3CCCCC3)CC2)c1)N1CCOCC1 | 0
30 | Cc1ccc(S(=O)(=O)CCC(=O)Nc2ccc3c(c2)OCO3)cc1 | 6
31 | Cc1ccccc1-c1noc(N)c1C#N | 0
32 | COc1cccc(C2C(C(N)=O)=C(C)Nc3nc(CCCO)nn32)c1OC (stereo not given) | 3
33 | COc1cccc(C(=O)NCc2nnc(SCC(=O)Nc3nccs3)n2-c2ccccc2)c1 | 2
34 | S=C(NCC1CCCO1)n1nnc2ccccc21 (stereo not given) | 6
35 | Cc1nnc(N2C(=O)c3oc4ccccc4c(=O)c3C2c2ccco2)s1 (stereo not given) | 2
36 | C=CCOc1ccc(C2C(C(=O)c3ccco3)=C(O)C(=O)N2Cc2cccnc2)cc1 (stereo not given) | 0
37 | CN1CCN(c2ccc(Cl)cc2NC(=O)c2cccc(S(=O)(=O)N(C)C)c2)CC1 | 1
38 | Cc1cc(N=Cc2cc(Br)ccc2O)no1 | 6
39 | O=C(NCCCNC(=O)c1ccccn1)c1ccccn1 | 12
40 | FC(F)(F)c1cc(-c2ccco2)nc(-n2nnc3ccccc32)n1 | 0
